Among the test systems are SK-MEL-2 melanoma; SN12C renal; UO-31 renal; TK-10 renal; ACHN renal; CAKI-1 renal; A498 renal; CCRF-CEM leukemia; MOLT-4 leukemia; SR leukemia; RPMI-8226 leukemia; OVCAR-8 ovarian; OVCAR-5 ovarian; OVCAR-4 ovarian; SK-OV-3 ovarian; IGROV1 ovarian; OVCAR-3 ovarian; HS 578T breast; NCI/ADR-RES ovarian.
Assay in all cases: NCI-60 one-dose screen, 48 h (100 = growth as untreated, 0 = no growth, -100 = all killed)
Common to all, as to details: 10 µM unless noted

SMILES strings stand for the structures. The panel holds about 83,000 compounds, 20% with a hit somewhere; the sample as a whole holds those more often.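 Note: values are percent growth. 100 is the growth of untreated cells, values between 100 and 0 indicate rising inhibition; between -100 and 0 indicates cell death.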 A number with no mark means an inactive call. Calls of active or inactive are those of the source. The calls were made as follows: active = growth percent below 10; inactive = the rest.

Turning to `COc1cc(-c2nc3ccccc3[nH]2)ccc1OCc1nnc(-c2ccc(CC(C)C)cc2)o1`, the growth with SK-MEL-2 melanoma is 101%; with SN12C renal it was 89.9%; in the experiment on UO-31 renal, 64.9%; with TK-10 renal, 115%; with ACHN renal it was 101%; in the experiment on CAKI-1 renal, 96.3%. The growth is 64% in the experiment on A498 renal; 84.9% with CCRF-CEM leukemia; 78.8% in the experiment with MOLT-4 leukemia; 80.2% with SR leukemia; 83% with RPMI-8226 leukemia; 92.2% in the experiment with OVCAR-8 ovarian. In addition, the growth with OVCAR-5 ovarian was 114%; in the experiment on OVCAR-4 ovarian, 90.9%; with SK-OV-3 ovarian, 99.1%; in the experiment with IGROV1 ovarian it was 92.3%; with OVCAR-3 ovarian it was 95.2%; in the experiment on HS 578T breast, 87.4%. Further, the growth in the experiment with NCI/ADR-RES ovarian is 89.8%.
Consider `CC(=O)O[C@H]1[C@@H]2OC(=O)C(CSc3ccccc3)[C@@H]2C[C@H]2O[C@]2(C)CC/C=C(\C)CCC[C@@H]1C` (stereo partly specified), for which the growth in the experiment with SK-MEL-2 melanoma was 35.6%; in the experiment on SN12C renal, 31.6%; in the experiment with UO-31 renal, 11.7%; in the experiment with TK-10 renal, -5.98% (active); in the experiment with ACHN renal, 33.5%; with CAKI-1 renal, 2.92% (active). In addition, the growth in the experiment on A498 renal is 116%; in the experiment on CCRF-CEM leukemia, 52.4%; in the experiment with MOLT-4 leukemia, 22.7%; in the experiment on SR leukemia it was 58.2%; with RPMI-8226 leukemia, 51.6%; with OVCAR-8 ovarian it was 28.7%. Besides, the growth in the experiment on OVCAR-5 ovarian is 83.6%; in the experiment on OVCAR-4 ovarian, 34.3%; with SK-OV-3 ovarian it was 103%; with OVCAR-3 ovarian, -9.73% (active); in the experiment on NCI/ADR-RES ovarian, 29.6%.
Regarding `O=C(Cn1cccc(Nc2ccccc2)c1=O)Nc1ccccc1`, the growth with SK-MEL-2 melanoma was 121%; in the experiment with SN12C renal it was 104%; in the experiment with UO-31 renal it was 91.6%; in the experiment on TK-10 renal, 107%; in the experiment with ACHN renal it was 103%; with CAKI-1 renal, 97.6%. Further, the growth with A498 renal is 65.6%; in the experiment on CCRF-CEM leukemia it was 105%; in the experiment on MOLT-4 leukemia, 110%; in the experiment on SR leukemia it was 104%; with RPMI-8226 leukemia it was 100%; with OVCAR-8 ovarian, 102%. The growth is 102% in the experiment on OVCAR-4 ovarian; 104% with SK-OV-3 ovarian; 119% in the experiment on IGROV1 ovarian; 115% in the experiment on OVCAR-3 ovarian; 102% in the experiment with HS 578T breast.
Take `COc1ccc(Nc2cc(C)nc(N3CCN(c4ccnc5cc(Cl)ccc45)CC3)n2)cc1`: the growth with SK-MEL-2 melanoma is 48%; in the experiment with SN12C renal, 40.9%; with UO-31 renal, -0.534% (active); with TK-10 renal, 46.8%; with ACHN renal, 41.5%; with CAKI-1 renal, 35.1%. Also, the growth with A498 renal is -1.56% (active); in the experiment on CCRF-CEM leukemia, 16%; in the experiment on MOLT-4 leukemia, 11.1%; in the experiment with SR leukemia it was -4.15% (active); in the experiment on RPMI-8226 leukemia, 16.2%; with OVCAR-8 ovarian it was 53.6%. Further, the growth was 73.4% in the experiment with OVCAR-5 ovarian; 36.6% with OVCAR-4 ovarian; 51% in the experiment with SK-OV-3 ovarian; -11% (active) in the experiment with IGROV1 ovarian; 6.63% (active) in the experiment on OVCAR-3 ovarian; 71.1% in the experiment on HS 578T breast.
With `O=C1NC(=S)N[C@H]1CC(=O)n1cnc2ccccc21`, the growth in the experiment on SK-MEL-2 melanoma was 104%; in the experiment on SN12C renal, 95.4%; in the experiment on UO-31 renal, 75.5%; with TK-10 renal, 112%; in the experiment with ACHN renal, 95.3%; in the experiment on CAKI-1 renal, 88.7%. In addition, the growth with A498 renal is 80.3%; with CCRF-CEM leukemia it was 112%; in the experiment on MOLT-4 leukemia, 108%; in the experiment on RPMI-8226 leukemia it was 115%; in the experiment on OVCAR-8 ovarian, 104%; in the experiment with OVCAR-5 ovarian, 100%. Also, the growth in the experiment on OVCAR-4 ovarian is 107%; in the experiment with SK-OV-3 ovarian it was 111%; with IGROV1 ovarian, 96.5%; in the experiment with OVCAR-3 ovarian, 110%; in the experiment with HS 578T breast, 99.1%; in the experiment with NCI/ADR-RES ovarian, 96.5%.
Regarding `COc1ccc(CCNc2nc3c(c(=O)n(Cc4ccc(Br)cc4)c(=O)n3C)n2C)cc1OC`, the growth was 93% in the experiment on SK-MEL-2 melanoma; 91.1% in the experiment on SN12C renal; 70.6% in the experiment on UO-31 renal; 111% in the experiment on TK-10 renal; 89.7% with ACHN renal; 85.6% in the experiment with CAKI-1 renal. The growth was 92.6% in the experiment with A498 renal; 99.7% in the experiment on CCRF-CEM leukemia; 88.2% with MOLT-4 leukemia; 98.9% in the experiment with SR leukemia; 78.5% with RPMI-8226 leukemia; 90.5% with OVCAR-8 ovarian. Further, the growth in the experiment on OVCAR-5 ovarian is 94%; with OVCAR-4 ovarian, 80.1%; in the experiment on SK-OV-3 ovarian, 94.9%; in the experiment on IGROV1 ovarian it was 83.2%; in the experiment on OVCAR-3 ovarian, 98.4%; in the experiment with HS 578T breast it was 91.1%. In the experiment with NCI/ADR-RES ovarian, the growth is 82.9%.
As for `O=S(=O)(Nc1ccc(NS(=O)(=O)c2ccccc2)c(Cl)c1)c1ccccc1`, the growth in the experiment on SK-MEL-2 melanoma is 91.6%; in the experiment on SN12C renal, 102%; in the experiment with UO-31 renal, 88.7%; in the experiment with TK-10 renal, 100%; in the experiment on ACHN renal, 105%; in the experiment with CAKI-1 renal it was 92.4%. Besides, the growth with A498 renal is 113%; with CCRF-CEM leukemia, 92%; with MOLT-4 leukemia, 79%; in the experiment with SR leukemia it was 90.9%; in the experiment on RPMI-8226 leukemia it was 90.8%; with OVCAR-8 ovarian it was 103%. For the same compound, the growth with OVCAR-5 ovarian was 108%; in the experiment on OVCAR-4 ovarian, 100%; with SK-OV-3 ovarian, 104%; with IGROV1 ovarian it was 98.6%; in the experiment with OVCAR-3 ovarian, 104%; with HS 578T breast, 103%. Further, in the experiment on NCI/ADR-RES ovarian, the growth is 100%.
As for `O=C(COc1ccc(-c2nc3cc(Cl)c(Cl)cc3[nH]2)cc1)N=Nc1c(O)[nH]c2ccccc12`, the growth is 14.6% in the experiment on SK-MEL-2 melanoma; -27.1% (active) with SN12C renal; 99.7% with UO-31 renal; 22.8% in the experiment on TK-10 renal; 25.6% in the experiment with ACHN renal; 38.5% with CAKI-1 renal. Further, the growth with A498 renal was -1.56% (active); in the experiment with CCRF-CEM leukemia, 16.1%; with MOLT-4 leukemia, 27%; with SR leukemia, 9.9% (active); with RPMI-8226 leukemia, 8.82% (active); with OVCAR-8 ovarian it was -24.2% (active). Besides, the growth in the experiment with OVCAR-5 ovarian was 53.6%; in the experiment with OVCAR-4 ovarian, -55.1% (active); in the experiment with SK-OV-3 ovarian it was 4.99% (active); in the experiment on IGROV1 ovarian, 33.2%; in the experiment with OVCAR-3 ovarian, -54.9% (active); in the experiment on HS 578T breast it was -36.3% (active). The growth in the experiment on NCI/ADR-RES ovarian is 85.1%.

(Values after PubChem BioAssay (NCI).)
